This note sets out measurements from PubChem BioAssay (EPA / NIEHS).

SMILES strings stand for the structures. Several values for one entry are separate records, joined by “and”; a condition that tells them apart may be missing. Identical values can stand only once. The source holds several records for some structures; these can differ, active in one and inactive in another. Activity calls are given as the source filed them. Rule for the calls: active = hit-call score of the fitted dose curve at least 0.9, where 1 is the maximum; inactive = score below 0.9.

A short description of this test: BSK_BT_Bcell_Proliferation: Viability Assessment in the BioMAP Diversity Plus: BT Assay for B cell Proliferation (AID 2284227). Particulars: primary human B cells with PBMC. The procedure: BSK_BT is a cell-based, multiplexed-readout assay that uses B cell and peripheral blood mononuclear cells, a human vascular primary cell co-culture, with measurements taken at 24 hours after chemical dosing in a microplate: 96-well plate.BSK_BT_Bcell_Proliferation is an assay component measured in the BSK_BT assay. It measures protein content, a form of viability reporter, as detected with absorbance signals by Sulforhodamine staining technology.Data from the assay component BSK_BT_Bcell_Proliferation was analyzed at the endpoint, BSK_BT_Bcell_Proliferation, in the positive analysis fitting direction relative to DMSO as the negative control and baseline of activity. Using a type of viability reporter, gain or loss-of-signal activity can be used to understand cellular changes in viability. To generalize the intended target to other relatable targets, this assay endpoint is annotated to the 'cell cycle' intended target family, where the subfamily is 'proliferation'.
The levels of cell surface (or secreted, indicated by the prefix "s") biomarker endpoints were measured by ELISA. Overt cytotoxicity to cells in confluent adherent cultures (all systems other than the BT system) was assessed by measuring total protein levels using sulforhodamine B (SRB) staining in parallel cultures at the time of biomarker measurements, indicated as SRB endpoints. For proliferation assays for adherent cell types, individual cell types are cultured at sub-confluence and relative cell numbers quantified by SRB staining at time points optimized for each system (48 h: 3C and CASM3C systems; 72 h: BT and HDF3CGF systems; 96 h: SAg system). SRB was performed by staining cells with 0.1% SRB after fixation with 10% TCA and reading wells at 560 nm.Viability and proliferation of PBMC (T cells) was quantified by Alamar Blue reduction for the SAg and BT systems. For PBMC viability (referred to as PBMC Cytotoxicity within the assay endpoint names), cells were plated (75,000/well in a 96-well plate) and then chemical samples added for 1 h before addition of activators, SEB and TSST-1 (20 ng/mL final concentration each). Cells were incubated for 90 h. Then, Alamar Blue (20 uL/well) (Invitrogen, Cat DAL1100) was added for 6 h, and the plates were read with a fluorescence microplate reader at 546/580 nm (excitation/emission). For PBMC proliferation, cells were plated and activated as above but incubated for only 16 h prior to addition of Alamar Blue. Plates were read after 6 h.
What is called AC50 is the midpoint of the concentration-response curve, whichever way the signal moves. As for `O=S1(=O)CC(Cl)(Cl)C(Cl)(Cl)C1`, the AC50 is 0.537 µM (active).

As for `O=S(=O)(O)C(F)(F)C(F)(F)OC(F)(F)C(F)(F)F`, the outcome was inactive.

For the molecule `CCCCCCCC1CCCC1=O` (stereo unspecified), the outcome was inactive.

As for `C=C(F)C(=O)OC(C(F)(F)F)C(F)(F)F`, the result was inactive.

With `c1ccc2c(c1)-c1ccc3ccc4cccc5cc-2c1c3c45`, the AC50 was 1.98 µM (active).

As to `CC(C)(C)c1cccc(O)c1`, the outcome was inactive.

As to `O=C1OC2(c3ccc(O)cc3Oc3cc(O)ccc32)c2ccccc21`, the result was inactive.

On to `OCCN1CCOCC1`, for which the result was inactive.

Take `CCOC(=O)CCCCCCCCC(=O)OCC`: the outcome was inactive.

`CCCCCCCCCC(=O)OCC`: the outcome was inactive.

As for `c1ccc(Sc2ccccc2)cc1`, the outcome was inactive.

With `CCCCCCCCCCCCS`, the outcome was inactive.

As for `CC(=O)OC(C)(C)C1CC=C(C)CC1` (stereo unspecified), the result was inactive.

Take `C=C1CC/C=C(\C)CC[C@@H]2[C@@H]1CC2(C)C`: the result was inactive.

Regarding `OCC(F)(OC(F)(F)C(F)(OC(F)(F)C(F)(F)C(F)(F)F)C(F)(F)F)C(F)(F)F` (stereo unspecified), the AC50 was 3.33 µM (active) and the result was inactive.

Turning to `CCC(=O)OCC=Cc1ccccc1`, the result was inactive.

As to `NC(=O)c1c(Cl)cccc1Cl`, the outcome was inactive.

Take `CC(C)Cc1ccc(C(C)C(=O)O)cc1` (stereo unspecified): the result was inactive.

Take `C=C(C)C(=O)OCCC(F)(F)C(F)(F)C(F)(F)C(F)(F)C(F)(F)C(F)(F)C(F)(F)C(F)(F)F`: the result was inactive.

Turning to `CC(=O)OCC=C(C)CCC=C(C)CCC=C(C)C`, the AC50 is 37.9 µM (active).

Consider `CC=CC(=O)C1=C(C)C=CCC1(C)C`, for which the outcome was inactive.

Turning to `O=C(O)C(F)(F)OC(F)(F)C(F)(F)OC(F)(F)C(F)(F)C(F)(F)C(F)(F)F`, the outcome was inactive.

As for `C=CC(=O)OCC(CO)(COC(=O)C=C)COC(=O)C=C`, the concentration at half-maximal activity (AC50) is 1.19 µM (active).

For the molecule `CC1(C)[C@H](C=C(Cl)Cl)[C@H]1C(=O)OCc1cccc(Oc2ccccc2)c1`, the result was inactive.

Take `O=C(O)C(F)(F)C(F)(F)C(F)(F)C(F)(F)C(F)(F)C(F)(F)C(F)(F)C(F)F`: the AC50 was 21 µM (active) and 22.2 µM (active).

As to `COc1ccccc1NC(=O)CC(C)=O`, the outcome was inactive.

On to `CC(=O)CCC=C(C)CCC=C(C)C`, for which the AC50 was 31.7 µM (active).

As for `Nc1ccc(N)c([N+](=O)[O-])c1`, the result was inactive.

For the molecule `CC1=CC(C)C(C=O)C(C)C1` (stereo unspecified) (tested in a mixture with another compound), the outcome was inactive.

With `CCOC(=O)C=Cc1ccccc1`, the outcome was inactive.
